This is one part of a sample in which hits are shown more often than they occur.
HIV RNase H inh-1: HIV-1 RT RNase H inhibitors, primary screen, biochemical, fluorescence | 65,000 tested, 1.9% active | Gag-Pol polyprotein (Human immunodeficiency virus type 1 group M subtype B (isolate … | inhibition, % at 10 µM | RT-RNase H RNA/DNA duplex cleavage | AID 565, 2006; in the data active means inhibition above about 50%
HIV RNase H inh-2: HIV-1 RT RNase H inhibitors, retest, confirmation, biochemical | shares compounds with HIV RNase H inh-1 | Recombinant RT RNase H, fluorescent RNA/DNA duplex cleavage | inhibition, % at 10 µM | 1,000 tested, 39% active | AID 651, 2007; in the data active means inhibition above about 48%; inconclusive means no clear call, values can overlap the other calls
* hit, by the source's call; ? = inconclusive.

SMILES	HIV RNase H inh-1	others
CN(C)c1ccc(NC(=O)Cn2ncn3c(cc4ccccc43)c2=O)cc1	21
Cc1cc(C)n(C(=O)c2ccc(C)c(S(=O)(=O)N3CCCC3)c2)n1	-14
CCc1nnc(NC(=O)NCN2C(=O)C3C4C=CC(C4)C3C2=O)s1 (stereo unspecified)	-3
COCCn1c(SCc2c(F)cccc2Cl)nc2c1c(=O)[nH]c(=O)n2C	57*	HIV RNase H inh-2=4
Cc1nn(Cc2ccccc2)c(C)c1NC(=O)CSc1nc2sc3c(c2c(=O)n1C)CCC3	-7
COc1ccc(-n2c3c(cc(C(=O)Nc4ccc5c(c4)C(=O)NC5=O)c2=O)C(=O)CCC3)cc1	-2
N#C/C(Cn1c[n+](NC(=O)Nc2ccccc2)cn1)=N/O	-8
O=S(=O)(/C=C/c1ccccc1)Nc1ccc2c(c1)OCO2	-14
CC1(C)CC(=O)C2=C(C1)Oc1nc3ccccc3cc1C2C(C#N)C#N (stereo unspecified)	8
Cc1oc(/N=C/c2ccc(Cl)cc2)c(C#N)c1C	-8
O=C(O)CCc1n[nH]c(=S)[nH]c1=O	0
COc1ccc(CC(=O)Nc2ccc(-c3noc(-c4cccc(OC)c4)n3)cc2)cc1	79*	HIV RNase H inh-2=62*
CSc1cccc(NS(=O)(=O)c2ccc3c(c2)oc(=O)n3C)c1	-14
C=CCn1c(-c2ccoc2)n[nH]c1=S	-18
Cn1cnnc1SCC(=O)Nc1sc2c(c1C(N)=O)CCC2	75*	HIV RNase H inh-2=11
O=C(c1cc2nc3c(c(C(F)(F)F)n2n1)CCc1ccccc1-3)N1CCN2CCCC2C1 (stereo unspecified)	-24
Cc1ccc(C(=O)N2CCN(c3ccc(Cl)cc3)CC2)cc1	2
c1ccc(-c2nc3c4ccccc4nc(N4CCN(c5ccccn5)CC4)n3n2)cc1	15
CCN1CCN(c2ncnc3c2cnn3-c2ccc(C)cc2C)CC1	-7
CCc1nnc(NC(=O)CSc2ncc(-c3ccccc3)n2CC)s1	-1
CCOC(=O)c1cc2sc(C)cc2n1CC(=O)NCCc1ccccc1	23
CSc1ccc(C2C(C#N)=C(N)Oc3c2ccc(=O)c2c(C)oc(C)c32)cc1 (stereo unspecified)	61*	HIV RNase H inh-2=67*
NC(=O)c1cc(-c2ccccc2)sc1NC(=O)Cc1ccc(S(=O)(=O)N2CCOCC2)s1	58*	HIV RNase H inh-2=67*
Cc1ccc(N2C(=O)C3C(C2=O)C2C=CC3C23CC3)cc1 (stereo unspecified)	1
C=CCOc1cccc(C2/C(=C(/O)c3ccccc3)C(=O)C(=O)N2CCCN2CCOCC2)c1 (stereo unspecified)	0
SMILES	HIV RNase H inh-1	others
CC(=O)c1ccc(OCC(O)CN2CCN(CCO)CC2)cc1 (stereo unspecified)	-4
CCOc1ccc(S(=O)(=O)Nc2cc(Sc3ncn[nH]3)c3oc(=O)sc3c2)cc1	88*	HIV RNase H inh-2=38*
Cc1oc(-c2ccc(Cl)cc2)nc1CN1CCCC(C(=O)N2CCN(C(=O)c3ccco3)CC2)C1 (stereo unspecified)	-9
Cc1cc(C)c(NC(=O)Cn2c(=O)n(Cc3ccco3)c(=O)c3ccccc32)c(C)c1	69*	HIV RNase H inh-2=73*
CC(=O)C(=[N+]=[N-])C(=O)NCc1ccccc1	1
CCOC(=O)C1CCCN(S(=O)(=O)c2cccc3cccnc23)C1 (stereo unspecified)	-32
Cc1noc(C)c1C(=O)Nc1sc(C)c(C)c1C#N	-2
CCc1ccc(NC(=O)N(C2CCC(C)CC2)C2CCN(C(C)=O)CC2)cc1 (stereo unspecified)	4
CCc1ccc(C2C(C#N)=C(N)SC(N)=C2C#N)cc1	70*	HIV RNase H inh-2=18
COCC(=O)N(C)c1nnc(-c2cnc(C)cn2)s1	-19
O=C(O)CCCC(=O)Nc1nc(-c2ccccc2)cs1	-6
COCCN1CC(O)=C(c2nc3ccccc3c(=O)[nH]2)C1=N	-8
Cc1ccc(S(=O)(=O)N2CCN(c3nc(C)c4c(c3C#N)CC(C)(C)OC4)CC2)cc1	7
CCOC(=O)NC1(C(F)(F)F)NC(=O)N(C2CCCCC2)C1=O (stereo unspecified)	-8
COC(=O)CSc1nnc(CNC(=O)Cc2ccccc2)n1C	-11
O=C(NC1CC1)c1ccc(-c2nc3ccccc3s2)s1	-5
COc1ccc(CNC(=O)c2c(O)c3cccc4c3n(c2=O)CCC4)cc1	-14
Cn1cc(C2NC(=O)c3c(sc4c3CCCC4)N2)c2ccccc21 (stereo unspecified)	69*	HIV RNase H inh-2=?
Cc1nnc2sc(-c3ccc(NC(=O)c4cccnc4)cc3)nn12	3
O=C(CSc1nc(-c2ccncc2)nn1CC(=O)N1CCCCC1)NC1CCCC1	-8
Cc1ccc(C(=O)CSc2nnc(-c3ccco3)n2CC2CCCO2)cc1 (stereo unspecified)	-1
Cc1ccc(C)n1-c1cccc(N)c1	20
O=C(CSc1ncn(-c2ccccc2)n1)Nc1ccc2c(c1)OCCO2	-11

Source: PubChem BioAssay (University of Pittsburgh Molecular Library Screening Center)
